Calls of active or inactive are those of the source. The calls were made as follows: active = hit-call score of the fitted dose curve at least 0.9, where 1 is the maximum; inactive = score below 0.9.
Key:
Settings in all cases: mRNA level, 48 h; actives raise or lower the signal
[1] = read-out: Tumor necrosis factor receptor superfamily member 6 (Homo sapiens) (UniProt P25445); experiment: LTEA_HepaRG_FAS: Life Technologies and Expression Analysis (LTEA) Assay for Fas cell surface death receptor (FAS) using HepaRG (AID 2283447)
Outline: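 Differentiated human HepaRG cells, pre-cultured 48 h, were exposed in duplicate for 48 h to 8-point half-log concentrations (top 100 uM, 0.5% DMSO) in serum-free induction medium; FAS mRNA measured by qRT-PCR, normalized to ACTB/GAPDH/POLR2A, bidirectional fit versus DMSO.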

[2] = read-out: Fatty acid synthase (Homo sapiens) (UniProt P49327); experiment: LTEA_HepaRG_FASN: Life Technologies and Expression Analysis (LTEA) Assay for Fatty Acid Synthase (FASN) using HepaRG (AID 2283448)
Outline: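 In human HepaRG cultures, 48 h chemical exposure (up to 100 uM, 0.5% DMSO) preceded TaqMan qRT-PCR of FASN.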

[3] = read-out: Cyclin D2 (CCND2), CCND2 (gene 894); experiment: LTEA_HepaRG_CCND2: Life Technologies and Expression Analysis (LTEA) Assay for Cyclin D2 (CCND2) using HepaRG (AID 2283449);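 also: CCND2 transcript measured by TaqMan qRT-PCR and normalised to three housekeeping genes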
Outline: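 In this HepaRG study, an eight-point concentration series (max 100 uM, 0.5% DMSO) is applied for 48 h. CCND2 mRNA change is derived by qRT-PCR normalised to ACTB, GAPDH and POLR2A.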

[4] = read-out: Cyclin Dependent Kinase Inhibitor 1A (CDKN1A), CDKN1A (gene 1026); experiment: LTEA_HepaRG_CDKN1A: Life Technologies and Expression Analysis (LTEA) Assay for Cyclin Dependent Kinase Inhibitor 1A (CDKN1A) using HepaRG (AID 2283450)
Outline: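 Cryopreserved HepaRG cells were plated and cultured 48 h, then switched to serum-free induction medium. Chemicals (eight half-log concentrations, top 100 uM, 0.5% DMSO) were applied for 48 h. Lysates underwent qRT-PCR for CDKN1A with housekeeping normalization.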

[5] = read-out: Cyclin D1 (CCND1), CCND1 (gene 595); experiment: LTEA_HepaRG_CCND1: Life Technologies and Expression Analysis (LTEA) Assay for Cyclin D1 (CCND1) using HepaRG (AID 2283451)
Outline: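 Human liver HepaRG line; 48 h dosing, 8 conc. ≤100 uM, 0.5% DMSO; TaqMan qRT-PCR mRNA, 3 housekeeping genes; bidirectional curve fit vs DMSO.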

[6] = read-out: flavin-containing dimethylaniline monooxygenases 3 (FMO3), FMO3 (gene 2328); experiment: LTEA_HepaRG_FMO3: Life Technologies and Expression Analysis (LTEA) Assay for flavin-containing dimethylaniline monooxygenases 3 (FMO3) using HepaRG (AID 2283453);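 as to AC50: FMO3 transcript by TaqMan qRT-PCR normalized to ACTB GAPDH and POLR2A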
Outline: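 Eight-point concentration-response in serum-free HepaRG cultures (top 100 uM, 0.5% DMSO, 48 h). Read-out: FMO3 mRNA level normalized to three endogenous control genes, fitted bidirectionally versus vehicle.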

[7] = read-out: Cytochrome P450 (CYP1A1), CYP1A1 (gene 1543); experiment: LTEA_HepaRG_CYP1A1: Life Technologies and Expression Analysis (LTEA) Assay for Cytochrome P450 (CYP1A1) using HepaRG (AID 2283454)
Outline: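 Induction of CYP1A1 mRNA in a human hepatic cell line was measured 48 h after dosing, with 1 mM phenobarbital as induction positive control and 0.5% DMSO vehicle as baseline for bidirectional curve fitting.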

[8] = read-out: CFLAR gene, CFLAR (gene 8837); experiment: LTEA_HepaRG_CFLAR: Life Technologies and Expression Analysis (LTEA) Assay for CFLAR gene using HepaRG (AID 2283455)
Outline: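 Gain- or loss-of-signal changes in CFLAR transcript were fitted bidirectionally relative to 0.5% DMSO. Cells (HepaRG, duplicate wells) were dosed for 48 h across eight half-log concentrations topping at 100 uM; quantitation by TaqMan qRT-PCR.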

[9] = read-out: Forkhead box O1 (FOXO1), FOXO1 (gene 2308); experiment: LTEA_HepaRG_FOXO1: Life Technologies and Expression Analysis (LTEA) Assay for Forkhead box O1 (FOXO1) using HepaRG (AID 2283456)
Outline: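 Using one lot of HepaRG hepatic cells kept in 0.5% DMSO, the team applied test chemicals in duplicate, half-log dilutions from 100 uM, for 48 h. Expression, normalised to ACTB/GAPDH/POLR2A, was compared with vehicle in either direction.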

[10] = read-out: growth arrest and DNA damage 45 (GADD45A), GADD45A (gene 1647); experiment: LTEA_HepaRG_GADD45A: Life Technologies and Expression Analysis (LTEA) Assay for growth arrest and DNA damage 45 (GADD45A) using HepaRG (AID 2283458)
Outline: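 Eight-point concentration-response in HepaRG cells: 48 h chemical exposure, 0.5% DMSO vehicle, top dose 100 uM. Normalized qRT-PCR mRNA readout with bidirectional fitting relative to DMSO.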

[11] = read-out: Forkhead box O3 (FOXO3), FOXO3 (gene 2309); experiment: LTEA_HepaRG_FOXO3: Life Technologies and Expression Analysis (LTEA) Assay for Forkhead box O3 (FOXO3) using HepaRG (AID 2283459)
Outline: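 Gene-expression endpoint: FOXO3 transcript level by qRT-PCR in HepaRG cultures treated 48 h with chemicals up to 100 uM (half-log, 0.5% DMSO vehicle).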

[12] = read-out: ABC Transporter (ABCB1), ABCB1 (gene 5243); experiment: LTEA_HepaRG_ABCB1: Life Technologies and Expression Analysis (LTEA) Assay for ABC Transporter (ABCB1) using HepaRG (AID 2283460)
Outline: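 Human liver HepaRG line treated 48 h with up to 100 uM compound (eight half-log points, 0.5% DMSO); ABCB1 mRNA change fitted bidirectionally against DMSO controls.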

[13] = read-out: growth arrest and DNA damage 45 (GADD45B), GADD45B (gene 4616); experiment: LTEA_HepaRG_GADD45B: Life Technologies and Expression Analysis (LTEA) Assay for growth arrest and DNA damage 45 (GADD45B) using HepaRG (AID 2283461)
Outline: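 Values are bidirectional concentration-response fits against 0.5% DMSO controls. Underlying data: qRT-PCR mRNA levels in human HepaRG liver cells treated 48 h in serum-free induction medium, eight concentrations topping at 100 uM.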

[14] = read-out: ABC Transporter (ABCC3), ABCC3 (gene 8714); experiment: LTEA_HepaRG_ABCC3: Life Technologies and Expression Analysis (LTEA) Assay for ABC Transporter (ABCC3) using HepaRG (AID 2283462)
Outline: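 Differentiated HepaRG liver cells receive test chemicals at eight concentrations (max 100 uM) for 48 h. Expression of ABCC3 is quantified by qRT-PCR against ACTB, GAPDH and POLR2A, and activity is fitted in both directions against the DMSO control.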

[15] = read-out: ABC Transporter (ABCB11), ABCB11 (gene 8647); experiment: LTEA_HepaRG_ABCB11: Life Technologies and Expression Analysis (LTEA) Assay for ABC Transporter (ABCB11) using HepaRG (AID 2283463)
Outline: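 Using HepaRG cultures held in 0.5% DMSO, chemicals were tested at half-log dilutions from 100 uM for 48 h. Induction or suppression of ABCB11 mRNA, normalized to ACTB, GAPDH and POLR2A, was fitted bidirectionally against vehicle.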

[16] = read-out: ABC Transporter (ABCC2), ABCC2 (gene 1244); experiment: LTEA_HepaRG_ABCC2: Life Technologies and Expression Analysis (LTEA) Assay for ABC Transporter (ABCC2) using HepaRG (AID 2283464)
Outline: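 Gene expression of ABCC2 was determined by qRT-PCR in HepaRG cells exposed 48 h to chemicals (highest 100 uM, half-log dilutions). Activity was fitted in both directions relative to 0.5% DMSO vehicle.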

[17] = read-out: Broad substrate specificity ATP-binding cassette transporter ABCG2 (Homo sapiens) (UniProt Q9UNQ0); experiment: LTEA_HepaRG_ABCG2: Life Technologies and Expression Analysis (LTEA) Assay for ABC Transporter (ABCG2) using HepaRG (AID 2283465)
Outline: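 Gene expression of ABCG2 in HepaRG liver cells is quantified by qRT-PCR following 48 h exposure across an eight-point series topping at 100 uM. Values come from bidirectional fitting relative to DMSO vehicle.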

[18] = read-out: ATP-citrate lyase (ACLY), ACLY (gene 47); experiment: LTEA_HepaRG_ACLY: Life Technologies and Expression Analysis (LTEA) Assay for ATP-citrate lyase (ACLY) using HepaRG (AID 2283466)
Outline: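 ACLY expression changes in human HepaRG liver cells are quantified by qRT-PCR after 48 h exposure to test chemicals (maximum 100 uM, half-log steps). Values are fitted in both directions relative to 0.5% DMSO vehicle.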

Measured: AC50

Sequence of Fatty acid synthase (Homo sapiens) (P49327 whole entry, looked up): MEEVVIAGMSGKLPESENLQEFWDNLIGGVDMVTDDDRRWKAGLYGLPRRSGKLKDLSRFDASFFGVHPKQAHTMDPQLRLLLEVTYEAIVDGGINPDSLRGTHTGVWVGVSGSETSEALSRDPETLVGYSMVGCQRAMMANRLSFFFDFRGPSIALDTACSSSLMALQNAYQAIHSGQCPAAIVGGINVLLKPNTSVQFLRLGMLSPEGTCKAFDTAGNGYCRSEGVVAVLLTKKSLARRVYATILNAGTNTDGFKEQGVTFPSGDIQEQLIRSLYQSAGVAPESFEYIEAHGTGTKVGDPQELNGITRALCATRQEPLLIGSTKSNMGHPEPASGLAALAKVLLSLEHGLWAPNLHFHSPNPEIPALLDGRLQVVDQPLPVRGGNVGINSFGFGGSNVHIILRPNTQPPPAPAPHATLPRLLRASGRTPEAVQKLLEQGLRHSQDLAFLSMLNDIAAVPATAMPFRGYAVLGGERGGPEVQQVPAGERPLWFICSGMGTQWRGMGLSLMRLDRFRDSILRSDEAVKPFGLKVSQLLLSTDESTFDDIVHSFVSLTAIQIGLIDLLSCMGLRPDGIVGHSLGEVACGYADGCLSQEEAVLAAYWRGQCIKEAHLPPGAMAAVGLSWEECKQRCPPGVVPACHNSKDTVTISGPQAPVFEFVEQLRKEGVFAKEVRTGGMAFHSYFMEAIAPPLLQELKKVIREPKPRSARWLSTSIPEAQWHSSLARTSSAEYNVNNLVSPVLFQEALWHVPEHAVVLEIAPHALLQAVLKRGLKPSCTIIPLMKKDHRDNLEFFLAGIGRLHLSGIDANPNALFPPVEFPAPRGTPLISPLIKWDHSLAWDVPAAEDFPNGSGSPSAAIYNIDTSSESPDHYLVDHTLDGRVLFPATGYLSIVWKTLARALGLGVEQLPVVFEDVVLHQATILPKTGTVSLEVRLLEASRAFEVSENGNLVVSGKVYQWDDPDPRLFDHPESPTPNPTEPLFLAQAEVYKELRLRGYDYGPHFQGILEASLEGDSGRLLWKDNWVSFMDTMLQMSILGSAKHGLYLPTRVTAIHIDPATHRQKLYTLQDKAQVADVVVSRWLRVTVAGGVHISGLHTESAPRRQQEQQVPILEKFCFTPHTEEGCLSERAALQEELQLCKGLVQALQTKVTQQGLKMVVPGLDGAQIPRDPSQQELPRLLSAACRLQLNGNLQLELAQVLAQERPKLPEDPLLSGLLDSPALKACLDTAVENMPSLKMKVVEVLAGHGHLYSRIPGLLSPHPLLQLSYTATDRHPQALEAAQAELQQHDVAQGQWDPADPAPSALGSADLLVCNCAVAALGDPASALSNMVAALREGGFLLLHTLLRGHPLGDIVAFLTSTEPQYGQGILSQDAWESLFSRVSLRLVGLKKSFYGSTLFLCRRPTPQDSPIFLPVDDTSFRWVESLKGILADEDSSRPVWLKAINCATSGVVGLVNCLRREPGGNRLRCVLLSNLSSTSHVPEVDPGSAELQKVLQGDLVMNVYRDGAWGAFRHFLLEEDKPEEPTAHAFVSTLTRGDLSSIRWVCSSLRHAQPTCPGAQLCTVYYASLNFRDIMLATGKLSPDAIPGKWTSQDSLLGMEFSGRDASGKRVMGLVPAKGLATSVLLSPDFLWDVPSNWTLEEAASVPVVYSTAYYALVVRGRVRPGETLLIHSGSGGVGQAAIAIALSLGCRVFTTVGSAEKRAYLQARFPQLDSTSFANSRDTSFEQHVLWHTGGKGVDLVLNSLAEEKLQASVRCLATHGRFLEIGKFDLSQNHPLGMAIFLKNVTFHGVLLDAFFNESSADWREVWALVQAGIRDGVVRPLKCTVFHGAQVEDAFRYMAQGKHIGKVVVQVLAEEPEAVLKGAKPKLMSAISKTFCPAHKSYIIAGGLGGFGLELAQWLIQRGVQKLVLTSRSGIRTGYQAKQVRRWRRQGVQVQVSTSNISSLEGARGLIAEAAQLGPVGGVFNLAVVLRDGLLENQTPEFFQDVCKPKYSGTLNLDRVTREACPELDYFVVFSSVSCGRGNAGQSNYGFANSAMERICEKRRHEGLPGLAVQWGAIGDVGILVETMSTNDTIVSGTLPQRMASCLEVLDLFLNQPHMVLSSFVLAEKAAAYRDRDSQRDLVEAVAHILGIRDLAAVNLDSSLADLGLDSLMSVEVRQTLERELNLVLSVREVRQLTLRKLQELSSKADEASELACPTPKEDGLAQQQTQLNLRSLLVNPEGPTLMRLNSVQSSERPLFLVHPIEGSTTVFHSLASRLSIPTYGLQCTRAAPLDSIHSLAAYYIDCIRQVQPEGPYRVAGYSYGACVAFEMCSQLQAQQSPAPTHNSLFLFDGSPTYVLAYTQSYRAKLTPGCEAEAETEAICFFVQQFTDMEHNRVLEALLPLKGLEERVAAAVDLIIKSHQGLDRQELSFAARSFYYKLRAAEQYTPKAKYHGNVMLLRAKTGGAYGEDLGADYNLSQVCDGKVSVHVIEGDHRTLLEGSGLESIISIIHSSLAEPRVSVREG
Sequence of Broad substrate specificity ATP-binding cassette transporter ABCG2 (Homo sapiens) (Q9UNQ0 whole entry, looked up): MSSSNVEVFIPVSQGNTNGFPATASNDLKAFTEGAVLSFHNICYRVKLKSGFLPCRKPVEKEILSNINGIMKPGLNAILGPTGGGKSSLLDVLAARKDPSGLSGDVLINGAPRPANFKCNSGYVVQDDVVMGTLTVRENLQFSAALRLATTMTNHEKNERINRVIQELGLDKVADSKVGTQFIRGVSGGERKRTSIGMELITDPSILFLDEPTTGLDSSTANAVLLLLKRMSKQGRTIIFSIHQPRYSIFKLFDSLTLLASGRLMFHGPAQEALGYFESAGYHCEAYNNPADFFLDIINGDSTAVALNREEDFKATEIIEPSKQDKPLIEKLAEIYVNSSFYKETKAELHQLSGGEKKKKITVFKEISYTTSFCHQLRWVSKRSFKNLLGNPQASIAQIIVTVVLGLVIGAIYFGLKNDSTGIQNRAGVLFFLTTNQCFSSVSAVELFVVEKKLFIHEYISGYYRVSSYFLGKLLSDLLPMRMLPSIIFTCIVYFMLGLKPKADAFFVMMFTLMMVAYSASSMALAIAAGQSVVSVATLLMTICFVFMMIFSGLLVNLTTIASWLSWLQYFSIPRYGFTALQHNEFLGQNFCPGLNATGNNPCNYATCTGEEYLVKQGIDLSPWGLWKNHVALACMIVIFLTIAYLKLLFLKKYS

C[C@]12CCC(=O)C=C1CC[C@@H]1[C@@H]2CC[C@@]2(C)[C@H]1CC[C@]2(C)O
active: [2] 66.1 µM | [4] 79.9 µM | [6] 66 µM | [10] 45.8 µM | [12] 5.73 µM | [15] 0.647 µM | [17] 9.08 µM | [18] 45.8 µM
inactive: [1] | [3] | [5] | [7] | [8] | [9] | [11] | [13] | [14] | [16]

C=CC(=O)NCNC(=O)C=C
active: [7] 25 µM | [13] 50 µM | [15] 50 µM | [16] 16 µM | [18] 12.7 µM
inactive: [1] | [2] | [4] | [5] | [6] | [8] | [9] | [10] | [11] | [12] | [14] | [17]

O=C(O)C(F)(F)C(F)(F)C(F)(F)C(F)(F)C(F)(F)F
inactive: [1] | [2] | [3] | [4] | [5] | [9] | [10] | [11] | [12] | [13] | [14] | [15] | [16] | [18]
active: [6] 2.34 µM | [7] 50 µM | [17] 9.92 µM

From PubChem BioAssay (EPA / NIEHS)
